Compound activity deposited in PubChem by several laboratories.
The list is not random: actives were taken first. Their share in the collection is about 1.3%.
Phagocyt inh: blocks phagocytosis by macrophages | J774A.1 macrophage IgG-bead phagocytosis, imaging | inhibition, % at 5 µM | hit rate 0.07% among 110,000 | AID 1029;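 active means inhibition above the mean of the plate negative controls plus 5 SD, cut at about 13% in these data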;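 further: phagocytic index as fraction of beads internalized from green versus red external bead signal; plate controls were DMSO negative control for no effect and cytochalasin-D positive control for full effect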
GALR2 antag: GALR2 (human) receptor antagonism; O43603; GALR2-expressing cells, antagonist mode; inhibition, % at 4 µM; hit rate 0.39% among 140,000; AID 828; in the data active means inhibition above about 27%;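 further: cells stimulated with galanin 1-16 at roughly its EC80; 0% = agonist challenge control and 100% = basal control without agonist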
GALR2 agonist: GALR2 (human) receptor agonism; hit rate 0.48% among 140,000; GALR2-expressing cells, agonist activation read-out; O43603; activation, % (no concentration beside the values); in the data active means activation above about 5%, passing the limit was not always enough;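 further: 0% = vehicle buffer wells and 100% = reference agonist at full effect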
S1P2 blocker: antagonists of human S1P2 receptor. cell-based S1P2 antagonist assay, inhibition at 5 uM. inhibition, % at 5 µM. AID 736. hit rate 0.21% among 97,000; in the data active means inhibition above about 45%;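 further: CRE beta-lactamase reporter cells expressing human S1P2 stimulated with S1P; 0% = agonist at EC80 alone and 100% = agonist plus reference antagonist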
Target sequence (O95136 whole entry, looked up): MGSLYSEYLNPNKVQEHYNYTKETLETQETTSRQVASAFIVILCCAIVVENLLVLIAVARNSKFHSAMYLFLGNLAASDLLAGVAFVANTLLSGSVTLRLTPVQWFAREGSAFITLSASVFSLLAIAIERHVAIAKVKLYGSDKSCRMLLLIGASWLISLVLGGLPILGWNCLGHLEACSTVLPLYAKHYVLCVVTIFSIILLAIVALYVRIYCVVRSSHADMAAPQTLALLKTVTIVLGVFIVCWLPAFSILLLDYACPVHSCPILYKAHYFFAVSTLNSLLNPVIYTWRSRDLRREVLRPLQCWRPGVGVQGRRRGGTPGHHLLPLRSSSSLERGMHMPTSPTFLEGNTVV
S1P2 ag: S1P2 (human) receptor agonism. activation, % at 4.5 µM. S1P2-expressing cell line, agonist reporter read-out. hit rate 0.46% among 97,000. O95136; in the data active means activation above about 16%;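 further: 0% = vehicle low control and 100% = maximal reference agonist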
Active calls of the source: *; [ ] = remark or other dose.

Results for Cc1cc(C)cc(NC(=O)CN2CCCN(S(=O)(=O)c3ccc(Br)s3)CC2)c1 ?
Phagocyt inh: -0.6; GALR2 antag: -6.6; GALR2 agonist: -1.1; S1P2 blocker: -9.9; S1P2 ag: -2.5

How did O=[N+]([O-])c1cccc(-c2nc(-c3ccncc3)no2)c1 do in these assays?
GALR2 antag: -0.1; GALR2 agonist: -1.1; S1P2 blocker: 4.3; S1P2 ag: 35.6*

Results for COc1ccc(S(=O)(=O)N2CCN(c3ccc4nnc(-c5ccc(F)cc5)n4n3)CC2)cc1 ?
Phagocyt inh: -0.6; GALR2 antag: -3.6; GALR2 agonist: 0.6; S1P2 blocker: 47.9*; S1P2 ag: -6.9

How did CCc1ccc2[nH]c(=O)c(CN(Cc3ccc4c(c3)OCO4)Cc3nnnn3C3CCCC3)cc2c1 do in these assays?
Phagocyt inh: 5.0; GALR2 antag: 0.6; GALR2 agonist: -1.8; S1P2 blocker: 0.7; S1P2 ag: 24.2*

Results for Cc1nc(CCNC(=O)Cc2ccc(Cl)cc2)cs1 ?
Phagocyt inh: -0.3; GALR2 antag: 12.8; GALR2 agonist: -2.5; S1P2 blocker: 10.0; S1P2 ag: 33.9*

Results for CCCn1c(=NC(=O)c2ccco2)c(C(=O)OCC)cc2c(=O)n3ccccc3nc21 ?
Phagocyt inh: -0.2; GALR2 antag: -3.1; GALR2 agonist: 2.3; S1P2 blocker: -50.7; S1P2 ag: 6.9

Results for COc1cccc(/C=C2/CN(C)CC3=C2OC(N)=C(C#N)C3c2cccc(OC)c2)c1 (stereo not given) ?
GALR2 antag: -11.5; GALR2 agonist: -2.3; S1P2 blocker: -11.2; S1P2 ag: 0.3

How did COc1ccc2cc3c(N)nn(C(=O)c4cccc([N+](=O)[O-])c4)c3nc2c1 do in these assays?
Phagocyt inh: -11.9; GALR2 antag: -1.8; GALR2 agonist: 8.0*

What do the screens show for `CC(C)OCCCn1c(=NC(=O)c2ccncc2)c(C#N)cc2c(=O)n3ccccc3nc21`?
Phagocyt inh: -0.5; GALR2 antag: -22.9; GALR2 agonist: 11.9*; S1P2 blocker: -54.0; S1P2 ag: 40.6*

How did COc1ccc(Nc2nc(Nc3ccc(OC)cc3)nc(-n3[nH]c(=O)c(C)c3C)n2)cc1 do in these assays?
Phagocyt inh: 0.6; GALR2 antag: -1.7; GALR2 agonist: 73.0*; S1P2 blocker: 28.5; S1P2 ag: -6.4

How did CNC(=O)c1cc2c(=O)n3cc(C)ccc3nc2n(C(C)C)c1=N do in these assays?
Phagocyt inh: -0.5; GALR2 antag: -0.4; GALR2 agonist: 16.2*; S1P2 blocker: -18.3; S1P2 ag: 17.8*

What do the screens show for `COc1cc(-c2nnc(COC(=O)c3cc(C)nc4ccc(C)cc34)o2)cc(OC)c1OC`?
Phagocyt inh: -1.0; GALR2 antag: -24.5; GALR2 agonist: 0.5; S1P2 blocker: -37.2; S1P2 ag: 27.4*

What do the screens show for `CCOCc1c(C(=O)OCC(=O)Nc2ccc(C)c(S(=O)(=O)N(C)C)c2)oc2ccccc12`?
Phagocyt inh: -11.5; GALR2 antag: -5.3; GALR2 agonist: 0.1

What do the screens show for `S=C(NC1CCCCC1)N(CCc1ccccc1)CCc1ccccc1`?
Phagocyt inh: 71.1*[artifact]; GALR2 antag: 1.6; GALR2 agonist: -1.4

Results for CCCCOc1ccccc1NC(=O)Cn1c(-c2nonc2N)nc2ccccc21 ?
Phagocyt inh: -0.6; GALR2 antag: 18.1; GALR2 agonist: 7.8*

What do the screens show for `COc1ccc(C2=Nn3c(nnc3-c3ccccc3OC)SC2)cc1OC`?
GALR2 antag: 30.1*; GALR2 agonist: 3.1; S1P2 blocker: -33.1; S1P2 ag: 33.6*

What do the screens show for `C=CCn1c(=N)c(C(=O)NCCCOC)cc2c(=O)n3ccccc3nc21`?
Phagocyt inh: -0.8; GALR2 antag: -2.9; GALR2 agonist: 22.5*; S1P2 blocker: -32.6; S1P2 ag: 29.9*

How did COc1cccc(-c2csc(N3CCN(C(=O)NC45CC6CC(CC(C6)C4)C5)CC3)n2)c1 do in these assays?
GALR2 antag: 8.8; GALR2 agonist: -3.3; S1P2 blocker: 9.2; S1P2 ag: -6.4

Results for Cc1cccn2c(=O)c(/C=C(\C#N)C(=O)NC3CCS(=O)(=O)C3)c(N3CCC(C)CC3)nc12 (stereo not given) ?
Phagocyt inh: -6.0; GALR2 antag: -19.2; GALR2 agonist: 4.5

What do the screens show for `Cc1cc(C(=O)NCCC(c2ccccc2)c2ccccc2)c(C)o1`?
Phagocyt inh: 0.2; GALR2 antag: -6.2; GALR2 agonist: -2.4; S1P2 blocker: 19.6; S1P2 ag: -2.9

What do the screens show for `Cc1cc(C)nc(Sc2nc(Cl)nc(N(c3ccccc3)c3ccccc3)n2)n1`?
GALR2 antag: 2.9; GALR2 agonist: -1.4; S1P2 blocker: -14.5; S1P2 ag: -2.0

Results for O=C(c1ccc(F)cc1)C(CN1CCOCC1)c1ccccc1 (stereo not given) ?
Phagocyt inh: 0.7; GALR2 antag: 31.7*; GALR2 agonist: -1.2; S1P2 blocker: 28.1; S1P2 ag: -12.8

How did CCCCCn1cnc2c(sc3nc4c(cc32)CSC(C)(C)C4)c1=O do in these assays?
Phagocyt inh: -4.0; GALR2 antag: -8.8; GALR2 agonist: -0.8

How did CCc1ccc(C(C)NC(=O)c2ncn[nH]2)cc1 (stereo not given) do in these assays?
GALR2 antag: 14.0; GALR2 agonist: -0.6

How did O=C(Nc1ccc2c(c1)OCO2)c1cnn2cccnc12 do in these assays?
Phagocyt inh: -1.5; GALR2 antag: 19.0; GALR2 agonist: 374.0*; S1P2 blocker: 14.4; S1P2 ag: -1.4

How did CCc1ccc(N2C(=O)CC(N3CCC(C(=O)OC)CC3)C2=O)cc1 (stereo not given) do in these assays?
Phagocyt inh: 0.3; GALR2 antag: 4.9; GALR2 agonist: -1.9; S1P2 blocker: -6.1; S1P2 ag: 27.2*

What do the screens show for `O=C(c1ccccc1)C(CCC(CN1CCOCC1)C(=O)c1ccccc1)CN1CCOCC1` (stereo not given)?
Phagocyt inh: 1.7; GALR2 antag: 7.7; GALR2 agonist: -0.4; S1P2 blocker: 53.4*; S1P2 ag: -6.3

How did CC(C)n1c(=NC(=O)c2ccco2)c(C#N)cc2c(=O)n3ccccc3cc21 do in these assays?
GALR2 antag: 0.1; GALR2 agonist: 6.3*

What do the screens show for `Cc1cc(-n2c(=O)c(C#N)cc3c(=O)n4ccccc4nc32)no1`?
Phagocyt inh: 0.4; GALR2 antag: -37.2; GALR2 agonist: 30.6*

What do the screens show for `COc1ccc(Nc2ccnc(Nc3ccc(OC)cc3)n2)cc1`?
Phagocyt inh: -4.2; GALR2 antag: 6.5; GALR2 agonist: -0.9

What do the screens show for `CNS(=O)(=O)c1cc(NC(C)=O)c(C)cc1C`?
Phagocyt inh: 0.2; GALR2 antag: 9.1; GALR2 agonist: 0.0

Results for CC1CCN(C(=O)C2CCN(S(=O)(=O)c3cccc4nonc34)CC2)CC1 ?
GALR2 antag: -14.4; GALR2 agonist: 0.7; S1P2 blocker: -4.2; S1P2 ag: 1.8

What do the screens show for `Cn1c(=O)c(C(=O)CN2CCOCC2)c(N)n(Cc2ccccc2)c1=O`?
GALR2 antag: 0.5; GALR2 agonist: -1.8; S1P2 blocker: 10.0; S1P2 ag: -2.3

How did Cc1ccnc(SCC(=O)Nc2sc3c(c2C#N)CCCC3)n1 do in these assays?
Phagocyt inh: -1.1; GALR2 antag: 22.2; GALR2 agonist: -2.3; S1P2 blocker: 47.0*; S1P2 ag: -5.0

How did Cc1ccc(S(=O)(=O)N(C)C)cc1-n1c(SCC(=O)Nc2ccc(F)c(F)c2F)nc2ccccc2c1=O do in these assays?
Phagocyt inh: -3.8; GALR2 antag: -24.0; GALR2 agonist: 1.0
